Source: PubChem BioAssay AID1159580 (chemical genetic matrix, 2015)
Where “and” joins values, the source holds several entries; their conditions need not be identical. Identical values can stand only once. About 2,000 (36%) of roughly 5,500 compounds were called active. About 18% were inconclusive and are not listed. Cut-off read from the data, not from the text of the source: active = normalized growth mostly below about 0.91 (no sharp cut-off); inconclusive = no clear call, values can overlap the other calls; inactive = mostly above about 0.92. The list shows a part of the results.

Experiment: chemical genetic growth profiling, strain panel (AID 1159580);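 note: tested at 20 µM; growth read once vehicle control cultures reached saturation at 30 °C; 1 = growth at the plate median or of vehicle wells; lower values mean less growth of the strain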
Details: growth OD
[1] = S. cerevisiae deletion strains, locus YAL013W, strain DEP1, hits give low values
[2] = S. cerevisiae deletion strains, locus YBR229C, strain ROT2, hits give low values
[3] = S. cerevisiae deletion strains, locus YDL101C, strain DUN1, hits give low values
[4] = S. cerevisiae deletion strains, locus YDL134C, strain PPH21, hits give low values
[5] = S. cerevisiae deletion strains, locus YDR150W, strain NUM1, hits give low values
[6] = S. cerevisiae deletion strains, locus YEL061C, strain CIN8, hits give low values
[7] = S. cerevisiae deletion strains, locus YGR078C, strain PAC10, hits give low values
[8] = S. cerevisiae deletion strains, locus YHR030C, strain SLT2, hits give low values
[9] = S. cerevisiae deletion strains, locus YHR079C, strain IRE1, hits give low values
[10] = S. cerevisiae deletion strains, locus YJL095W, strain BCK1, hits give low values
[11] = S. cerevisiae deletion strains, locus YJR043C, strain POL32, hits give low values
[12] = S. cerevisiae deletion strains, locus YJR066W, strain TOR1, hits give low values
[13] = S. cerevisiae deletion strains, locus YJR075W, strain HOC1, hits give low values
[14] = S. cerevisiae deletion strains, locus YKL190W, strain CNB1, hits give low values
[15] = S. cerevisiae deletion strains, locus YLR039C, strain RIC1, hits give low values
[16] = S. cerevisiae deletion strains, locus YLR113W, strain HOG1, hits give low values
[17] = S. cerevisiae deletion strains, locus YLR262C, strain YPT6, hits give low values
[18] = S. cerevisiae deletion strains, locus YMR263W, strain SAP30, hits give low values
[19] = S. cerevisiae deletion strains, locus YNL153C, strain GIM3, hits give low values
[20] = S. cerevisiae deletion strains, locus YNL183C, strain NPR1, hits give low values
[21] = S. cerevisiae deletion strains, locus YNL322C, strain KRE1, hits give low values
[22] = S. cerevisiae deletion strains, locus YOL006C, strain TOP1, hits give low values
[23] = S. cerevisiae deletion strains, locus YOR231W, strain MKK1, hits give low values
[24] = S. cerevisiae deletion strains, locus YPL055C, strain LGE1, hits give low values
[25] = S. cerevisiae deletion strains, locus YPL241C, strain CIN2, hits give low values
[26] = S. cerevisiae deletion strains, locus YPL256C, strain CLN2, hits give low values
[27] = S. cerevisiae strains, strain wild type, hits give low values

Measured: normalized growth

CSc1ccc(/C=C/[N+](=O)[O-])cc1
active: [1] 0.0558 | [2] 0.0536 | S. cerevisiae deletion strains, locus YCL061C, strain MRC1, hits give low values 0.0551 | [3] 0.0652 | [4] 0.0471 | [5] 0.582 | [6] 0.0542 | S. cerevisiae deletion strains, locus YGR052W, strain FMP48, hits give low values 0.131 | [7] 0.0514 | [8] 0.0754 and 0.122 | [9] 0.176 | S. cerevisiae deletion strains, locus YHR082C, strain KSP1, hits give low values 0.118 | S. cerevisiae deletion strains, locus YHR087W, strain rtc3, hits give low values 0.0549 | [10] 0.126 | [11] 0.0504 | [12] 0.114 | [13] 0.0722 | S. cerevisiae deletion strains, locus YKL171W, strain NNK1, hits give low values 0.104 | [14] 0.0461 | S. cerevisiae deletion strains, locus YKL203C, strain TOR2, hits give low values 0.107 | [15] 0.0613 | S. cerevisiae deletion strains, locus YLR058C, strain SHM2 (second series), hits give low values 0.0502 | S. cerevisiae deletion strains, locus YLR085C, strain ARP6, hits give low values 0.0653 | [16] 0.179 | [17] 0.0583 | S. cerevisiae deletion strains, locus YML094W, strain GIM5, hits give low values 0.0645 | S. cerevisiae deletion strains, locus YMR219W, strain ESC1, hits give low values 0.0483 | [18] 0.0556 | [19] 0.0516 | [20] 0.138 | S. cerevisiae deletion strains, locus YNL207W, strain RIO2, hits give low values 0.0972 | S. cerevisiae deletion strains, locus YNL298W, strain CLA4 (second series), hits give low values 0.0614 | [21] 0.0528 | S. cerevisiae deletion strains, locus YNR030W, strain Alg12, hits give low values 0.0591 | [22] 0.068 | S. cerevisiae deletion strains, locus YOR119C, strain RIO1, hits give low values 0.119 | [23] 0.133 | [24] 0.0721 | [25] 0.0816 | [26] 0.17 | S. cerevisiae deletion strains, locus YPR135W, strain CTF4, hits give low values 0.202 | [27] 0.0455

CC(=O)Nc1ccc(S(=O)(=O)Nc2ccc([N+](=O)[O-])cc2)cc1
inactive: [1] 1.01 | S. cerevisiae deletion strains, locus YBR021W, strain FUR4, hits give low values 0.97 | [2] 1.01 | S. cerevisiae deletion strains, locus YCL029C, strain bik1, hits give low values 1.01 | S. cerevisiae deletion strains, locus YDL035C, strain GPR1, hits give low values 1.01 | S. cerevisiae deletion strains, locus YDL074C, strain BRE1, hits give low values 0.986 | [3] 1 | [4] 1 | S. cerevisiae deletion strains, locus YDL185W, strain tfp1, hits give low values 0.999 | S. cerevisiae deletion strains, locus YDL192W, strain arf1, hits give low values 1.01 | S. cerevisiae deletion strains, locus YDR101C, strain arx1, hits give low values 0.99 | [5] 1.02 | S. cerevisiae deletion strains, locus YDR162C, strain NBP2, hits give low values 1.01 | S. cerevisiae deletion strains, locus YDR318W, strain mcm21, hits give low values 0.991 | S. cerevisiae deletion strains, locus YDR388W, hits give low values 0.999 | S. cerevisiae deletion strains, locus YDR502C, strain sam2, hits give low values 1 | [6] 1.01 | S. cerevisiae deletion strains, locus YER110C, hits give low values 0.997 | S. cerevisiae deletion strains, locus YER155C, strain BEM2, hits give low values 1 | S. cerevisiae deletion strains, locus YER167W, strain BCK2, hits give low values 1.01 | S. cerevisiae deletion strains, locus YGL078C, strain dbp3, hits give low values 1 | S. cerevisiae deletion strains, locus YGL086W, strain mad1, hits give low values 1 | S. cerevisiae deletion strains, locus YGL248W, strain PDE1, hits give low values 1 | [7] 0.995 | S. cerevisiae deletion strains, locus YGR135W, strain pre9, hits give low values 0.996 | S. cerevisiae deletion strains, locus YGR229C, strain SMI1, hits give low values 1.01 | S. cerevisiae deletion strains, locus YGR252W, strain gcn5, hits give low values 0.955 | [8] 1.01 and 1 | S. cerevisiae deletion strains, locus YHR079C, strain IRE1 (second series), hits give low values 0.997 | [9] 0.984 | S. cerevisiae deletion strains, locus YHR094C, strain hxt1, hits give low values 1 | S. cerevisiae deletion strains, locus YHR129C, strain ARP1, hits give low values 1 | S. cerevisiae deletion strains, locus YHR200W, strain rpn10, hits give low values 0.992 | S. cerevisiae deletion strains, locus YIL066C, strain RNR3, hits give low values 1.02 | S. cerevisiae deletion strains, locus YIL073C, strain SPO22, hits give low values 1.05 | S. cerevisiae deletion strains, locus YIL125W, strain kgd1, hits give low values 0.996 | S. cerevisiae deletion strains, locus YIR030C, strain dcg1, hits give low values 1.01 | [10] 0.994 and 0.998 | S. cerevisiae deletion strains, locus YJL134W, strain LCB3, hits give low values 1.01 | S. cerevisiae deletion strains, locus YJL168C, strain set2, hits give low values 0.989 | S. cerevisiae deletion strains, locus YJL187C, strain SWE1 (second series), hits give low values 1.01 | [11] 0.995 | [12] 0.93 | [13] 1.01 | S. cerevisiae deletion strains, locus YKL009W, strain mrt4, hits give low values 1.09 | S. cerevisiae deletion strains, locus YKL068W, hits give low values 1 | S. cerevisiae deletion strains, locus YKL085W, strain MDH1 (second series), hits give low values 1.01 | S. cerevisiae deletion strains, locus YKL085W, strain MDH1, hits give low values 1.01 | [14] 1.01 | S. cerevisiae deletion strains, locus YKR001C, strain vps1, hits give low values 1.01 | [15] 1.04 | S. cerevisiae deletion strains, locus YLR058C, strain SHM2, hits give low values 1.01 | S. cerevisiae deletion strains, locus YLR102C, strain apc9, hits give low values 0.994 | [16] 0.969 | [17] 1.04 | S. cerevisiae deletion strains, locus YLR268W, strain sec22, hits give low values 0.993 | S. cerevisiae deletion strains, locus YLR330W, strain CHS5, hits give low values 1.01 | S. cerevisiae deletion strains, locus YLR342W, strain FKS1 (second series), hits give low values 0.995 | S. cerevisiae deletion strains, locus YLR371W, strain rom2, hits give low values 0.994 | S. cerevisiae deletion strains, locus YLR418C, strain cdc73, hits give low values 0.949 | S. cerevisiae deletion strains, locus YML016C, strain PPZ1, hits give low values 1.01 | S. cerevisiae deletion strains, locus YML032C, strain rad52, hits give low values 0.987 | S. cerevisiae deletion strains, locus YML124C, strain tub3, hits give low values 1 | S. cerevisiae deletion strains, locus YMR078C, strain ctf18, hits give low values 0.993 | S. cerevisiae deletion strains, locus YMR223W, strain ubp8, hits give low values 1 | [18] 1.01 | S. cerevisiae deletion strains, locus YMR307W, strain GAS1, hits give low values 0.989 | S. cerevisiae deletion strains, locus YNL067W, strain RPL9B, hits give low values 1.01 | S. cerevisiae deletion strains, locus YNL128W, strain TEP1, hits give low values 1.01 | [19] 0.995 | [20] 0.941 | S. cerevisiae deletion strains, locus YNL233W, strain BNI4, hits give low values 1 | S. cerevisiae deletion strains, locus YNL250W, strain rad50, hits give low values 0.996 | S. cerevisiae deletion strains, locus YNL271C, strain bni1, hits give low values 1 | S. cerevisiae deletion strains, locus YNL298W, strain CLA4, hits give low values 1 | S. cerevisiae deletion strains, locus YNL307C, strain MCK1, hits give low values 1 | [21] 1 | S. cerevisiae deletion strains, locus YNR052C, strain pop2, hits give low values 1 | [22] 0.975 | S. cerevisiae deletion strains, locus YOL012C, strain htz1 1.05 | S. cerevisiae deletion strains, locus YOL147C, strain pex11, hits give low values 0.996 | S. cerevisiae deletion strains, locus YOR061W, strain CKA2, hits give low values 1.01 | S. cerevisiae deletion strains, locus YOR069W, strain VPS5, hits give low values 1 | S. cerevisiae deletion strains, locus YOR136W, strain idh2, hits give low values 0.998 | S. cerevisiae deletion strains, locus YOR144C, strain elg1, hits give low values 0.997 | S. cerevisiae deletion strains, locus YOR184W, strain ser1, hits give low values 1 | [23] 0.989 | S. cerevisiae deletion strains, locus YOR316C, strain cot1, hits give low values 1 | [24] 1.03 | [25] 1.01 | [26] 0.989 | S. cerevisiae deletion strains, locus YPR119W, strain clb2, hits give low values 0.998 | S. cerevisiae deletion strains, locus YPR141C, strain kar3, hits give low values 1 | S. cerevisiae deletion strains, locus YPR163C, strain tif3, hits give low values 1.01 | S. cerevisiae deletion strains, locus YPR167C, strain met16, hits give low values 0.992 | S. cerevisiae deletion strains, strain wtn01, hits give low values 0.988 | [27] 1.01
